From PubChem BioAssay
Activity calls are given as the source filed them.

Key:
[1] = binders of probe aFSTL3 on microarray, primary screen, stem cell growth factor project, biochemical, small-molecule microarray, fluorescence 635/667 (AID 1064); conditions: higher = more signal;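 note: measures binding of the biotinylated anti-FSTL3 antibody to printed compounds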
[2] = binders from COS7 lysate, DM2A8 probe, primary screen, torsin A project, cell lysate, small-molecule microarray, fluorescence 635/667 (AID 1065); conditions: higher = more signal, COS7 lysate expressing mutant human TOR1A
[3] = binders of probe aFGF2 on microarray, primary screen, stem cell growth factor project, biochemical, small-molecule microarray, fluorescence 635/667 (AID 1067); conditions: higher = more signal;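 note: measures binding of biotinylated aFGF2 protein to printed compounds on slides; z-score merges feature fluorescence and signal-to-noise across triplicate slides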
[4] = binders of probe aFGF10 on microarray, primary screen, stem cell growth factor project, biochemical, small-molecule microarray, fluorescence 635/667 (AID 1071); conditions: higher = more signal;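 note: score merges 667 nm spot intensity and signal to noise from triplicate slides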
[5] = target: Neurogenic locus notch homolog protein 2 (Homo sapiens) (UniProt Q04721); assay: Notch2 binders on small-molecule microarrays, primary screen, biochemical, small-molecule microarray, 635 nm fluorescence, stem cell growth factors (AID 1073); conditions: Notch2 binding, higher = more signal
[6] = target: Pro-neuregulin-1, membrane-bound isoform (Homo sapiens) (UniProt Q02297); assay: NRG1 binders on small-molecule microarrays, primary screen, psychiatric disease protein project, biochemical, small-molecule microarray, fluorescence 635/667 (AID 1075); conditions: NRG1 binding, 635 nm fluorescence, higher = more signal;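 note: score combines 667 nm spot fluorescence with signal to noise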
Chain of Pro-neuregulin-1, membrane-bound isoform (Homo sapiens) (Q02297 whole entry, looked up, the tested form may be a part, canonical isoform): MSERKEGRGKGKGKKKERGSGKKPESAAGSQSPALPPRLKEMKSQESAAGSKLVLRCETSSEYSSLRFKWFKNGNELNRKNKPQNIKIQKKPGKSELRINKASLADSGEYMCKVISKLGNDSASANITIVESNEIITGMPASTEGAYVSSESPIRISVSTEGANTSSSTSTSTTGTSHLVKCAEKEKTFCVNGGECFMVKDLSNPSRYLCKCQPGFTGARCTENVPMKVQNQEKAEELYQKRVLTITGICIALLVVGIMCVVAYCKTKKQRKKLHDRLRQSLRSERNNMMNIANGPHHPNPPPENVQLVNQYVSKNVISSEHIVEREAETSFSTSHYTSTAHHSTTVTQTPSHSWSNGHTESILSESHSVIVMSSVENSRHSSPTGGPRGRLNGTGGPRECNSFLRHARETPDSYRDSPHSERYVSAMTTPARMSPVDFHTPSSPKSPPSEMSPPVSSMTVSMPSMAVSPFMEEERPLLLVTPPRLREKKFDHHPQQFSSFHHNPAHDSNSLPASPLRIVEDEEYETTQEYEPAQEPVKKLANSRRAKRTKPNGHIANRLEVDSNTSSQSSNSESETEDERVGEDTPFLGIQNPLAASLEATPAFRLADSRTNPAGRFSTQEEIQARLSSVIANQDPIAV

[7] = system: Neuregulin-1 EGF-like domain; assay: binders of neuregulin-1 EGF-like domain, primary screen, biochemical, small-molecule microarray, 635 nm fluorescence (AID 1081); conditions: small-molecule microarray binding, higher = more signal;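 note: binding of the protein to compounds printed on small-molecule microarray slides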
[8] = FRG1 promoter luciferase signal modulators, primary screen, FRG1 inhibition for FSHD, cell-based, C2C12 myotubes, firefly/Renilla luciferase, luminescence (AID 1084); conditions: higher = more signal, called active from +8 up or from −8 down
[9] = binders of probe aFST on microarray, primary screen, stem cell growth factor project, biochemical, small-molecule microarray, fluorescence 635/667 (AID 1086); conditions: higher = more signal;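 note: score merges 667 nm fluorescence with signal-to-noise of each printed compound spot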
[10] = binders of probe aHhip on microarray, primary screen, stem cell growth factor project, biochemical, small-molecule microarray, fluorescence 635/667 (AID 1087); conditions: higher = more signal;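 note: score merges spot fluorescence at 667nm with spot signal to noise ratio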
[11] = system: PRMT1 (protein arginine N-methyltransferase 1); assay: PRMT1 binders on small-molecule microarrays, primary screen, biochemical, small-molecule microarray, 635 nm fluorescence (AID 1088); conditions: small-molecule microarray binding, higher = more signal;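 note: binding of Prmt1 protein to compounds spotted on small-molecule microarray slides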
[12] = yeast growth modulation, basal conditions, primary screen, YJM789 clinical isolate, OD600, 24 h (AID 1089);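 note: growth of clinical yeast isolate S. cerevisiae YJM 789 seeded 1000 cells per well; test concentration not given here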; conditions: S. cerevisiae YJM789 growth, higher = more signal, called active from +8 up or from −8 down
[13] = fission yeast growth modulation, primary screen, strain 972, OD600, 24 h, no modulator (AID 1090);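 note: basal condition with compound alone and no growth modifier present; test concentration not given here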; conditions: S. pombe 972 growth, higher = more signal, called active from +8 up or from −8 down
[14] = S. cerevisiae growth modulation with rapamycin, primary screen, strain BY4716, OD600, 96 h (AID 1091); conditions: higher = more signal, called active from +8 up or from −8 down; note: test concentration not given here
[15] = target: Torsin-1A-interacting protein 2 (Homo sapiens) (UniProt Q8NFQ8); assay: LULL1 binders on small-molecule microarray, primary screen, cell lysate, human LULL1 lysate, 635/667 nm fluorescence (AID 1092); conditions: hLULL1 lysate binding, 635 nm fluorescence, higher = more signal;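 note: probe is lysate of COS7 cells overexpressing human LULL1; score merges per-feature 667 nm fluorescence with signal-to-noise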
Chain of Torsin-1A-interacting protein 2 (Homo sapiens) (Q8NFQ8 whole entry, looked up): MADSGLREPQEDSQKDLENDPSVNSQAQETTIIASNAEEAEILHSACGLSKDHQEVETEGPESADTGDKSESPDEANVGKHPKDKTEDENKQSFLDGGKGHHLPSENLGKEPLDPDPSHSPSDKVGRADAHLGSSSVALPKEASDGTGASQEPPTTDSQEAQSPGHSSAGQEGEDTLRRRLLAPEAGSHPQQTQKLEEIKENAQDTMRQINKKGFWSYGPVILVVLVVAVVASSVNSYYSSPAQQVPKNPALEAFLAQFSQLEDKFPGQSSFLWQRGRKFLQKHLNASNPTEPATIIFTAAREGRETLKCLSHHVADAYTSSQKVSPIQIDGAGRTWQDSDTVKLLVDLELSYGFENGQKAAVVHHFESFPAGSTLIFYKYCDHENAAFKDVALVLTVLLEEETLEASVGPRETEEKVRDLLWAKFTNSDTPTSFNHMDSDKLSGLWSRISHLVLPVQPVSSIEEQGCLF

[16] = E. coli growth modulation, two-sided OD650, primary screen, E. coli filamentation project, strain DRC41, 24 h (AID 1093); conditions: OD650, 24 h, higher = more signal, called active from +8 up or from −8 down;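 note: MC1000 strain lacking acrAB efflux and sulA so SOS filamentation is blocked; test concentration not given here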
[17] = small-molecule microarray binders of probe aLefty2, primary screen, biochemical, biotinylated probe, 635/667 nm fluorescence (AID 1094); conditions: higher = more signal;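 note: score merges spot fluorescence near 667 nm with spot signal-to-noise ratio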
[18] = system: Noggin (protein binding on small-molecule microarray); assay: Noggin binders on small-molecule microarray, primary screen, biochemical, 635/667 nm fluorescence (AID 1095); conditions: 635 nm fluorescence, higher = more signal;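 note: score merges 667 nm feature fluorescence with signal to noise over triplicate slides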
[19] = target: Neurogenic locus notch homolog protein 3 (Homo sapiens) (UniProt Q9UM47); assay: NOTCH3 binders on small-molecule microarray, primary screen, biochemical, 635/667 nm fluorescence (AID 1096); conditions: NOTCH3 binding, 635 nm fluorescence, higher = more signal
Chain of Neurogenic locus notch homolog protein 3 (Homo sapiens) (Q9UM47 whole entry, looked up): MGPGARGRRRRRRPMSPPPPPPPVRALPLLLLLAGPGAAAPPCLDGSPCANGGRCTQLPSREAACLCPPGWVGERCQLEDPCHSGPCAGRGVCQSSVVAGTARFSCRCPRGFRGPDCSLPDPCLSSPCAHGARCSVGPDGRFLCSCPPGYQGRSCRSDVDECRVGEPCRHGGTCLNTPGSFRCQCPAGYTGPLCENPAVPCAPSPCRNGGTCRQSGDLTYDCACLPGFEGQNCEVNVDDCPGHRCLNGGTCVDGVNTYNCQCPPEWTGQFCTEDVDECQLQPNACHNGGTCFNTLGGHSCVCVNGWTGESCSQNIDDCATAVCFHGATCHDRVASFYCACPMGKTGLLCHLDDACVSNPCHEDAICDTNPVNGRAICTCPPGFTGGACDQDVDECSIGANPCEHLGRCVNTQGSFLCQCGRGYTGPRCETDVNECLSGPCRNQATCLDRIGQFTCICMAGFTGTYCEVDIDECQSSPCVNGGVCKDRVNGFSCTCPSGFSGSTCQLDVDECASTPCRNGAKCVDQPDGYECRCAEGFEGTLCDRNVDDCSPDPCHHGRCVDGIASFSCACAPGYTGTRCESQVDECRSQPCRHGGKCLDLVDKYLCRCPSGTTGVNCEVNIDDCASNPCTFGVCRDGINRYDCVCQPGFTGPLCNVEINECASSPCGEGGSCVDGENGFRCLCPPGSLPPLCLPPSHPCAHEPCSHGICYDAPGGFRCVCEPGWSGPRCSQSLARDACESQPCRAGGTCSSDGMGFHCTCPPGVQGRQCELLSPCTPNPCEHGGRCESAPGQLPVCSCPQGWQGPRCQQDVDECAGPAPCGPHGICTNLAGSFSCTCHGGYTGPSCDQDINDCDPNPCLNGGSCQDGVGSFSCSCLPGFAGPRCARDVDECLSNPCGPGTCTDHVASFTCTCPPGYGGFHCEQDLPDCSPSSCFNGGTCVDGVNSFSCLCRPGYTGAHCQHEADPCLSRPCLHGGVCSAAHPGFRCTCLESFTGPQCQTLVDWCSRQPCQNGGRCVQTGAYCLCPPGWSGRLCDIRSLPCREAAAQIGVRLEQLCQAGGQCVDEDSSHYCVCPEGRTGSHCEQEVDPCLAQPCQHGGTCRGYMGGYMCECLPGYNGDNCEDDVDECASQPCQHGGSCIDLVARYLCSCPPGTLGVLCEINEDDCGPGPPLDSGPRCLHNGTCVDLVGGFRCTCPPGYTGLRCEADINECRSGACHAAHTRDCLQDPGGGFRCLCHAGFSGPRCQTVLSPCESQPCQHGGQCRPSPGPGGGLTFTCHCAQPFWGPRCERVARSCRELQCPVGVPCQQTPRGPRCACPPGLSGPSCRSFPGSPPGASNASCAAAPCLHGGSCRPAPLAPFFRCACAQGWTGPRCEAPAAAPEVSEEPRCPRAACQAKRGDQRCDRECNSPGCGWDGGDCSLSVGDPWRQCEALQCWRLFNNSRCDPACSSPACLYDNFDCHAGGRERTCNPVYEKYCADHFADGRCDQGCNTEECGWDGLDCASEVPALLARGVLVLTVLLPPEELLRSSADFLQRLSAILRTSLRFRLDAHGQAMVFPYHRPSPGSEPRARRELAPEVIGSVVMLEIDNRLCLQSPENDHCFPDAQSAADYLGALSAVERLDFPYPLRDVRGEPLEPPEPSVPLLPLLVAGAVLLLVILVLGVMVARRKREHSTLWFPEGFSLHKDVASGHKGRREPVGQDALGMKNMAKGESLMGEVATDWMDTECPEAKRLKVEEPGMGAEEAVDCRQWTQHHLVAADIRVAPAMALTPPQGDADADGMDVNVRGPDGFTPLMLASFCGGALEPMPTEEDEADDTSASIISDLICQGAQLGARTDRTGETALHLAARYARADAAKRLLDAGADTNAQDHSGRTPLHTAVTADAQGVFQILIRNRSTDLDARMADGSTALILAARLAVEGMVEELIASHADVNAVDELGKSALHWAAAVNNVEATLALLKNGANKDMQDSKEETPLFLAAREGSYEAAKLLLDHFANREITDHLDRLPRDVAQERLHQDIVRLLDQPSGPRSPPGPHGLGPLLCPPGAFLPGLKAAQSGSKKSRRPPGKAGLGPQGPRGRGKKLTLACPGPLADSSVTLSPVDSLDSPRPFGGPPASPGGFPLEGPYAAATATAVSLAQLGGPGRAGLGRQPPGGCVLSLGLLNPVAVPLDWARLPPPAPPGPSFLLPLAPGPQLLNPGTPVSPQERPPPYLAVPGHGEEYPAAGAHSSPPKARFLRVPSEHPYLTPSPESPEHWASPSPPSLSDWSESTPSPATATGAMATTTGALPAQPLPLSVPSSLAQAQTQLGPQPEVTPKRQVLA

[20] = small-molecule microarray binders of probe aEGFR, primary screen, biochemical, biotinylated probe, 635/667 nm fluorescence (AID 1097); conditions: higher = more signal;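 note: probe is a biotinylated anti-EGFR antibody binding compounds printed on slides; score combines fluorescence near 667 nm and signal to noise of each spot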

Compound COCC(=C=CC[C@H](O)c1cccc(OCCO)c1)C[C@H](O)c1ccccn1 has a composite z-score [1] of -0.203, a composite z-score [2] of -0.3 and a composite z-score [3] of -0.135. The composite z-score [4] was 0.18, the composite z-score [5] was -0.542 and the composite z-score [6] was 1.24. The composite z-score [7] was 1.44, the z-score [8] was 0.0158 (inactive) and the composite z-score [9] was 0.395. For the same compound, the composite z-score [10] was -0.0618, the composite z-score [11] was 1.02 and the z-score [12] was 0.941 (inactive). The z-score [13] was 0.44 (inactive), the z-score [14] was 0.371 (inactive) and the composite z-score [15] was 1.88. For the same compound, the z-score [16] was 0.559 (inactive), the composite z-score [17] was -0.166 and the composite z-score [18] was 0.704. The composite z-score [19] was 0.0673 and the composite z-score [20] was 0.0149.

With CCOC(=O)C1=CC[C@@H](c2ccccc2)N(S(=O)(=O)c2ccc(C)cc2)C1 the composite z-score [1] was 0.694, the composite z-score [2] was 0.235 and the composite z-score [3] was 0.0497. For the same compound, the composite z-score [4] was -0.0495, the composite z-score [5] was 0.681 and the composite z-score [6] was -0.273. For the same compound, the composite z-score [7] was 0.643, the z-score [8] was -3.73 (inactive) and the composite z-score [9] was 0.648. For the same compound, the composite z-score [10] was 0.0274, the composite z-score [11] was -0.363 and the z-score [12] was 0.483 (inactive). For the same compound, the z-score [13] was 1.09 (inactive), the z-score [14] was 2.72 (inactive) and the composite z-score [15] was 0.353. For the same compound, the z-score [16] was -0.855 (inactive), the composite z-score [17] was 0.365 and the composite z-score [18] was -0.0914. It also gave a composite z-score [19] of -0.198 and a composite z-score [20] of -0.0521.

In the case of COc1ccc(C(O)C2C=CC3C(=O)N(c4ccccc4)C(=O)C3N2Nc2ccc(C#N)cc2)c2ccccc12 (stereo not given), the composite z-score [1] is reported as 0.983, the composite z-score [2] is reported as 0.707 and the composite z-score [3] is reported as 0.0785. For the same compound, the composite z-score [4] was 0.337, the composite z-score [5] was 1.6 and the composite z-score [6] was 1.96. The composite z-score [7] was 1.11, the z-score [8] was 0.757 (inactive) and the composite z-score [9] was 1.2. The composite z-score [10] was 0.0515, the composite z-score [11] was 1.35 and the z-score [12] was -1.89 (inactive). The z-score [13] was 2.35 (inactive), the z-score [14] was 0.906 (inactive) and the composite z-score [15] was 3.38. For the same compound, the z-score [16] was -0.945 (inactive), the composite z-score [17] was 0.397 and the composite z-score [18] was 0.238. For the same compound, the composite z-score [19] was 1.08 and the composite z-score [20] was -0.0424.

Compound COCCCNC(=O)[C@@]1(Sc2ccc(C)cc2)CC(=O)N(C2Cc3ccccc3C2)[C@@H]1c1ccc(CO)cc1I has a composite z-score [1] of 0.926, a composite z-score [2] of -0.247 and a composite z-score [3] of -0.156. For the same compound, the composite z-score [4] was -0.379, the composite z-score [5] was -1.02 and the composite z-score [6] was 1.12. For the same compound, the composite z-score [7] was -0.447, the z-score [8] was -0.703 (inactive) and the composite z-score [9] was -0.926. The composite z-score [10] was -0.294, the composite z-score [11] was -0.649 and the z-score [12] was -0.881 (inactive). For the same compound, the z-score [13] was -1.79 (inactive), the z-score [14] was 1.43 (inactive) and the composite z-score [15] was -0.165. The z-score [16] was -0.421 (inactive), the composite z-score [17] was -0.0441 and the composite z-score [18] was -1.39. It also gave a composite z-score [19] of -1.16 and a composite z-score [20] of -0.251.

With COc1ccc(C(O)C2C=CC3C(=O)N(c4ccccc4)C(=O)C3N2Nc2ccccc2)cc1OCc1ccccc1 (stereo not given) the composite z-score [1] was 0.12, the composite z-score [2] was 0.748 and the composite z-score [3] was 0.206. For the same compound, the composite z-score [4] was 1.1, the composite z-score [5] was 1.51 and the composite z-score [6] was 1.48. For the same compound, the composite z-score [7] was 1.15, the z-score [8] was 0.0678 (inactive) and the composite z-score [9] was 1.64. For the same compound, the composite z-score [10] was 0.0515, the composite z-score [11] was 1.57 and the z-score [12] was -0.177 (inactive). For the same compound, the z-score [13] was 1.3 (inactive), the z-score [14] was 0.25 (inactive) and the composite z-score [15] was 3.53. For the same compound, the z-score [16] was -1.2 (inactive), the composite z-score [17] was 0.104 and the composite z-score [18] was 0.88. For the same compound, the composite z-score [19] was 1.03 and the composite z-score [20] was 0.0386.
